MCF10A rerep – inducers of DNA re-replication in MCF 10A breast cells; MCF 10A DNA re-replication, Hoechst nuclear intensity, 48 h; AID 624296; Potency, µM (doses to about 46.1 µM), for inactives: top-dose activity, positive = re-replication, actives largely listed as activators; hit rate 2.9% among 350,000; further: potency means the concentration at half of the fitted maximal effect; % of control where 0% means no effect; nearly all actives have a fitted effect of over 50% in size
SW480 rereplic – induces DNA re-replication in SW480 colon adenocarcinoma cells; SW480 DNA re-replication, Hoechst DNA content imaging, 48 h; Potency, µM (highest dose often 46.1 µM), without a hit: at the highest dose re-replication activation, hits mostly activators; hit rate 1.8% among 340,000; AID 624297; further: potency means the concentration at half of the fitted maximal effect; % of control where 0% means no effect; nearly all actives have a fitted effect of over 55% in size
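SW480 cells exposed to compounds for 48 hr at 37 C, 5% CO2, then Hoechst-stained 40 min. Nuclear DNA content imaged by fluorescence scanning (405 nm excitation, 500-530 nm emission); re-replication scored as increased high-intensity nuclei.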
KB-3-1 cytotox – kills parental KB-3-1 adenocarcinoma cells | KB-3-1 viability, CellTiter-Glo ATP luminescence, 72 h | Potency, µM (series often up to 46.1 µM), actives largely listed as cytotoxic | hit rate 1.4% among 400,000 | AID 1347075; further: potency means the concentration at half of the fitted maximal effect; on the % scale 0 is the no-effect control and ±100 the full control effect; nearly all actives have a fitted effect of over 60% in size
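KB-3-1 parental drug-naive adenocarcinoma cells in DMEM/10% FBS, incubated 72 h at 37 C with pin-transferred compounds across a concentration series. Viability by CellTiter-Glo luminescence; concentration-response curves fitted after normalization.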
IL-1B inflam inh – inhibitors of inflammasome signaling (IL-1 beta secretion); hit rate 4.7% among 360,000; activity change, % at 57.5 µM; THP-1 LPS/ATP IL-1B secretion, AlphaLISA, 16 h; stronger effect = lower value; in the data active means activity change below about -50%; inconclusive means mostly about -30% to -49%; further: on the % scale 0 is the no-effect control and ±100 the full control effect
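THP-1 cells pretreated 1 hr with compounds (up to 57.5 uM final), then stimulated with LPS (250 ng/mL final) plus ATP (1.25 mM final); secreted IL-1B measured by AlphaLISA after 16 hr, decreased signal indicating inhibition.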
KB-V1 MDR tox – KB-V1 MDR subline cytotoxicity | KB-V1 MDR cells viability, CellTiter-Glo, 72 h | Potency, µM (doses to about 46.1 µM), actives largely listed as cytotoxic | hit rate 3.4% among 400,000; further: potency means the concentration at half of the fitted maximal effect; on the % scale 0 is the no-effect control and ±100 the full control effect; nearly all actives have a fitted effect of over 60% in size
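Luminescent ATP read-out (CellTiter-Glo, 10 min) measures survival of drug-selected KB-V1 MDR cells after 72 h, 37 degrees C compound exposure. Medium: phenol-red-free DMEM, 10% FBS. Values from fitted concentration-response curves.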
* hit, by the source's call; ! = not confirmed by another sample; [ ] = another dose, or the depositor's remark. In the library only some 9.9% were active in any assay of this set; here they are far more common. Unless noted, the call rests on the fitted dose curve; in most records, active means well fitted curve in the direction sought with a large enough effect; inconclusive means small, poorly fitted or top-dose-only effect, or another doubt; inactive means no such curve, though single readings can be large; an effect the other way counts as inactive or inconclusive.

`Cc1cc([N+](=O)[O-])c2ccccc2[n+]1[O-]` gave MCF10A rerep 16.4µM*, SW480 rereplic 14.6µM*, KB-3-1 cytotox 0.92µM*, IL-1B inflam inh -98.6* and KB-V1 MDR tox 0.517µM*.
Screening CNC(=O)O/N=C/C(C)(C)S(C)=O (stereo not given) returned KB-3-1 cytotox inactive and KB-V1 MDR tox inactive.
Clc1ccc([C@@H](OCCN2CCCCC2)c2ccccc2)cc1 was read as MCF10A rerep 10.7%[20.6 µM] and SW480 rereplic 3.6%[20.6 µM].
For Cc1oc(-c2ccccc2Cl)nc1CN1C(=O)CN=C(c2ccccc2)c2cc(Cl)ccc21 the results were KB-3-1 cytotox inactive and KB-V1 MDR tox inactive.
For CCC(c1nnnn1-c1ccc(OC)cc1)N1CCC2(CC1)C(=O)NCN2c1ccccc1 (stereo not given) the results were KB-3-1 cytotox inactive, IL-1B inflam inh -24.0 and KB-V1 MDR tox inactive.
For CC(C)CCOP(=O)(c1ccc(N(C)C)cc1)C(O)c1ccc(Cl)cc1Cl (stereo not given) the results were MCF10A rerep inconclusive, SW480 rereplic inconclusive, KB-3-1 cytotox inconclusive, IL-1B inflam inh -88.5* and KB-V1 MDR tox inconclusive.
`C#CCN1CC(=O)N(COC(=O)[C@@H]2[C@@H](C=C(C)C)C2(C)C)C1=O` gave MCF10A rerep 0.0% and SW480 rereplic -5.1%.
For O=[N+]([O-])c1ccc(N(CCO)CCO)c2c1no[n+]2[O-] the results were KB-3-1 cytotox 4.61µM*, IL-1B inflam inh -103.0* and KB-V1 MDR tox 20.6µM*.
C[C@]12CC[C@H]3C(CCC4(O)CC(O)CC[C@]34C=O)C1=CC[C@H]2c1ccc(=O)oc1 (stereo not given in full) was read as MCF10A rerep 19.5%, SW480 rereplic inconclusive, KB-3-1 cytotox 23.1µM*, IL-1B inflam inh inconclusive and KB-V1 MDR tox inactive.
`Oc1ccccc1-c1ccccc1` gave MCF10A rerep 0.5% and SW480 rereplic 15.0%.
Screening C=CCN1C(=O)/C(=C/c2ccc(Br)s2)C(=O)NC1=S returned MCF10A rerep inconclusive, SW480 rereplic -4.1%, KB-3-1 cytotox inactive, IL-1B inflam inh -98.6* and KB-V1 MDR tox inactive.
For COc1cc([C@@H]2c3cc4c(c(O)c3C[C@H]3COC(=O)[C@@H]32)OCO4)cc(OC)c1OC the results were KB-3-1 cytotox 0.517µM* and KB-V1 MDR tox 4.11µM*.
For CCc1ccc(N2C(=O)NC(=O)C(CCc3ccncc3)(CCc3ccncc3)C2=O)cc1 the results were MCF10A rerep 2.0%, SW480 rereplic -6.3%, KB-3-1 cytotox inactive, IL-1B inflam inh 8.1 and KB-V1 MDR tox inactive.
`Cc1ccc(-c2csc(NC(CO)c3nc4ccccc4n3CCOCCO)n2)cc1` (stereo not given) gave MCF10A rerep inconclusive, SW480 rereplic 7.8%, KB-3-1 cytotox inactive, IL-1B inflam inh 40.2 and KB-V1 MDR tox inactive.
Screening Cn1c(O)c(C=NCCN2CCOCC2)c(=O)[nH]c1=S returned MCF10A rerep 1.9%, SW480 rereplic -6.6%, KB-3-1 cytotox inactive, IL-1B inflam inh 1.0 and KB-V1 MDR tox inconclusive.
For O=C(c1cc(C(=O)NCc2ccc(Cl)cc2)c(=O)n(Cc2ccc(Cl)cc2)c1)c1cc(F)ccc1O the results were MCF10A rerep 11.3%, SW480 rereplic 11.2%, KB-3-1 cytotox inconclusive, IL-1B inflam inh -18.1 and KB-V1 MDR tox 7.31µM*.
CCCNC1=C(C)C(=O)C2=C(C1=O)C(COC(N)=O)[C@]1(OC)C3NC3CN21 (stereo not given in full) was read as MCF10A rerep -28.9%, SW480 rereplic 6.2%, KB-3-1 cytotox 18.4µM*, IL-1B inflam inh -17.8 and KB-V1 MDR tox inactive.
c1ccc2c(c1)CSc1ccccc1N2 was read as MCF10A rerep -1.9%, SW480 rereplic -91.6%, KB-3-1 cytotox inactive, IL-1B inflam inh -65.4* and KB-V1 MDR tox inactive.
For CN1C(=O)/C(=C\c2ccc(N3CCCCCC3)cc2)C(=O)NC1=S the results were MCF10A rerep -1.0%, SW480 rereplic 1.9%, KB-3-1 cytotox inactive, IL-1B inflam inh -6.7 and KB-V1 MDR tox inactive.
CCCC12CN3CC(CCC)(CN(C1)C3c1ccccn1)C2=O (stereo not given) was read as MCF10A rerep 10.1%, SW480 rereplic -8.1%, KB-3-1 cytotox inactive, IL-1B inflam inh -3.8 and KB-V1 MDR tox 2.59µM*!.
`CC(=O)O[C@H]1CC[C@@]2(C)C(=CC[C@H]3[C@@H]4CC[C@H](C(C)=O)[C@@]4(C)CC[C@@H]32)C1` gave MCF10A rerep 28.3%, SW480 rereplic inconclusive, KB-3-1 cytotox inactive, IL-1B inflam inh 1.4 and KB-V1 MDR tox inconclusive.
Screening C=CCN1C[C@@H](C)N(C(c2ccc(C(=O)N(CC)CC)cc2)c2cccc(OC)c2)C[C@@H]1C (stereo not given in full) returned MCF10A rerep -3.9%, SW480 rereplic -4.0%, KB-3-1 cytotox inactive, IL-1B inflam inh 6.2 and KB-V1 MDR tox inactive.
Screening CC(C)Cc1nnc(NC(=O)CCC(=O)N2CCN(CCOC(c3ccccc3)c3ccccc3)CC2)s1 returned MCF10A rerep 13.3%, SW480 rereplic 1.1%, KB-3-1 cytotox inactive, IL-1B inflam inh -2.4 and KB-V1 MDR tox inconclusive.
Screening c1ccc(Nc2ccc(Nc3ccccc3)cc2)cc1 returned MCF10A rerep -39.0%, SW480 rereplic inconclusive, KB-3-1 cytotox inactive, IL-1B inflam inh -24.8 and KB-V1 MDR tox inactive.
`CSCCC(c1nnnn1Cc1ccccc1)N1CCC2(CC1)C(=O)NCN2c1ccccc1` (stereo not given) gave KB-3-1 cytotox inactive, IL-1B inflam inh 0.0 and KB-V1 MDR tox 14.6µM*.
Oc1ccc2c3c1O[C@H]1c4[nH]c5ccccc5c4C[C@@]4(O)[C@@H](C2)N(CC2CC2)CC[C@]314 was read as MCF10A rerep 11.3%, SW480 rereplic inconclusive, KB-3-1 cytotox inactive, IL-1B inflam inh -61.3* and KB-V1 MDR tox inactive.
CC1NCCOC1c1ccccc1 (stereo not given) was read as MCF10A rerep 1.9% and SW480 rereplic -4.6%.
Cc1nnc2n1-c1ccc(Cl)cc1C(c1ccccc1Cl)=NC2 was read as MCF10A rerep -1.0% and SW480 rereplic 3.2%.
`N#CC(C#N)=Cc1ccc(C=C(C#N)C#N)cc1` gave MCF10A rerep inconclusive, SW480 rereplic inconclusive, KB-3-1 cytotox inconclusive, IL-1B inflam inh -82.8* and KB-V1 MDR tox inconclusive.
For N#Cc1cn(C2OC(CO)C(O)C2O)c2ncnc(N)c12 (stereo not given) the results were MCF10A rerep 18.7%, SW480 rereplic 12.0%, KB-3-1 cytotox 0.0073µM*, IL-1B inflam inh -108.2* and KB-V1 MDR tox inconclusive.

Source: PubChem (National Center for Advancing Translational Sciences (NCATS))
